The subject of test [1] is TLR4-MyD88 interaction (human), BLA complementation. As to the kind of experiment: disruptors of TLR4 binding to MyD88 – cell-based, HeLa CL3-4, BLA complementation, FRET ratio, confirmation (AID 941;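 active means mean inhibition across three repeat runs above about 25% carried over from the earlier screen, limit read from the data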;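 further: plate controls were DMSO only for no effect and clavulanic acid blocking BLA at full dose for full effect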). The note with it: CCF4 FRET ratio, at 8.4 µM, hits give high values.
The nature of test [2]: BLA reporter interference in HeLa cells – cell-based, full-length BLA, CCF4 FRET ratio, artefact control for TLR4-MyD88 binding inhibitor project, confirmation (AID 1237;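 active means mean inhibition over three repeats above about 26% taken from the earlier screen, limit read from the data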;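 further: HeLa cells stably expressing beta-lactamase reporter as counterscreen for TLR4-MyD88 inhibitors; 0% = DMSO and 100% = clavulanic acid full inhibition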). As to conditions: at 8.4 µM, hits give high values.
The target of test [3] is Insulin-degrading enzyme (Homo sapiens) (UniProt P14735). As to the kind of experiment: cellular IDE Abeta-cleavage inhibition – fluorescence polarization, HEK cells, FAbetaB substrate, confirmation (AID 435028;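 active means mean inhibition across triplicate wells above the cutoff set by the earlier primary insulin-degrading enzyme screen, cut at about 16% in these data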;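 further: 0% = DMSO wells and 100% = 60 µM reference IDE inhibitor Ii1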). The note with it: at 5.59 µM, hits give high values.
Test [4] is described as follows: HEK cell viability loss – luminescence, cytotoxicity control for IDE inhibitor project (AID 449730; in the data active means inhibition above about 22%;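 further: 0% = vehicle wells and 100% = reference cytotoxic drug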). The note with it: HEK293 cytotoxicity, ATP luminescence; at 5.59 µM; hits give high values.
The target in test [5] is Receptor-interacting serine/threonine-protein kinase 2 (Homo sapiens) (UniProt O43353). Put plainly: inhibitors of RIPK2 association with NOD2 – fluorescence, CHO cells, BLA complementation, triplicate, confirmation (AID 624370;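 active means mean inhibition across replicates above a set limit taken from the earlier primary screen, cut at about 21% in these data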;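 further: 0% = DMSO-only wells and the high end = clavulanate BLA-blocked wells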). As to conditions: CCF4 FRET, at 4.98 µM, hits give high values.
The nature of test [6]: BLA reporter readout interference – cell-based, CHO-K1 CMV-bla, CCF4 FRET, fluorescence, artefact control for NOD2-RIPK2 interaction inhibitor project, confirmation (AID 624371;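 active means mean inhibition above the low-control mean inhibition plus three low-control SD, cut at about 11% in these data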;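 further: 0% = DMSO only wells and 100% = clavulanate high control wells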). As to conditions: CCF4 FRET ratio, counterscreen, at 4.98 µM, hits give high values. A general note: The purpose of a counterscreen is to sort out artefacts and off-target activity.
Test [7] can be described thus: BSA probe fluorescence interference – biochemical, TAMRA-labeled BSA, counter-screen for TCR-CD3 interaction inhibitor project (AID 652035; in the data active means inhibition above about 23%;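 further: 0% = buffer low control and 100% = reference high control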). The note with it: TAMRA-labeled BSA probe fluorescence counterscreen; at 9.4 µM; hits give high values.
The test system of test [8] is T-cell receptor (TCR)-CD3 interaction, human. As to the kind of experiment: blockers of TCR binding to CD3 – biochemical, fluorescence, TAMRA-labeled TCR probe, confirmation (AID 652036; in the data active means inhibition above about 19%). As to conditions: TAMRA-labeled TCR probe fluorescence binding assay; at 9.4 µM; hits give high values.
Test [9] has as its system HIV-1 integrase (multimerization). As to the kind of experiment: stimulation of HIV-1 integrase oligomerization – biochemical, TR-FRET, counter-screen for LEDGF/p75 integration inhibitor project (AID 1053131; in the data active means activation above about 8.9%). As to conditions: TR-FRET HIV-1 integrase multimerization, at 7.7 µM, hits give high values. (In general: TR-FRET usually uses a lanthanide donor and a delayed reading to cut background.)

The nature of test [10]: compounds disturbing TR-FRET signal readout – biochemical, HIV-1 IN multimerization, artefact control for LEDGF/p75-dependent integration inhibitor project, confirmation (AID 1053135).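 Further: 0% = integrase with antibodies and DMSO and 100% = antibodies without integrase.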 The note with it: TR-FRET optical interference counterscreen, at 7.7 µM, hits give high values.
For test [11], the system named is HIV-1 integrase / human LEDGF/p75 complex. Put plainly: blockers of LEDGF/p75-dependent integrase activity – biochemical, TR-FRET, confirmation (AID 1053136; in the data active means inhibition above about 14%). As to conditions: TR-FRET LEDGF/p75-dependent HIV-1 integration, at 3.7 µM, hits give high values.
Test [12] in a line: reduced OD of V66 E. coli with T4 gene 2 phage – absorbance, RecBCD inhibitor project, confirmation (AID 651982;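 active means mean inhibition over triplicates exceeding the hit threshold derived in the original primary screen, cut at about 11% in these data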). The note with it: E. coli V66 + T4 2- phage, growth OD; at 11.9 µM; hits give high values.
Test [13] in a line: bacterial growth inhibition – absorbance, high throughput, counter-screen for RecBCD inhibitor project (AID 651983; in the data active means inhibition above about 20%;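 further: E. coli strain V66 grown with compound alone and no phage infection; 0% = bacteria with DMSO vehicle only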). As to conditions: E. coli viability, absorbance (OD) growth; at 11.9 µM; hits give high values.
Test [14] is described as follows: reduced optical density, T4-challenged addAB+ bacteria – absorbance, E. coli V3065, T4 phage, counter-screen for RecBCD inhibitor project, confirmation (AID 651984;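 active means mean inhibition above the solvent-only control wells' mean plus 3 SD, cut at about 22% in these data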;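 further: higher means less bacterial growth from phage killing when AddAB is blocked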). The note with it: E. coli expressing H. pylori AddAB + T4 phage, OD growth; at 11.9 µM; hits give high values; gene 2 mutant T4, recBCD-deleted host.
A short description of test [15]: reduced OD of T4-infected AddAB+ E. coli – absorbance, E. coli V3065, T4 phage, triplicate, AddAB inhibitor project, confirmation (AID 488942;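 active means mean inhibition above a set limit taken from the earlier primary screen, cut at about 13% in these data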;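 further: higher means less bacterial growth since AddAB block lets phage replicate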). The note with it: E. coli V3065 expressing H. pylori AddAB, at 11.9 µM, hits give high values, T4 phage with gene 2 nonsense mutations.
Test [16] in a line: reduced OD of phage-infected RecBCD+ V66 E. coli – absorbance, mutant T4 phage, counter-screen for AddAB inhibitor project (AID 488955;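 active means mean inhibition above the mean of solvent-only control wells plus 3 SD, cut at about 4% in these data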;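 further: optical density read after an 18 h incubation at 37 °C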). As to conditions: OD growth, at 11.9 µM, hits give high values.
The nature of test [17]: bacterial growth inhibitors – absorbance, counter-screen for AddAB inhibitor project, confirmation (AID 488956; in the data active means inhibition above about 25%). The note with it: bacterial viability, absorbance (AddAB counterscreen); at 11.9 µM; hits give high values.
A short description of test [18]: potentiators of IFN-gamma STAT1 reporter activity – cell-based, HTS, luciferase reporter, confirmation (AID 1262;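 active means activation above a set limit carried over from the earlier primary STAT1 screen, cut at about 140% in these data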;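 further: simple ratio to median IFN-gamma plus DMSO wells so 0% means no light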). As to conditions: NIH 3T3 STAT1-luciferase reporter, IFN-gamma potentiation, luminescence; at 5.7 µM; hits give high values; 100% = IFN-gamma EC80 alone, no compound.
Test [19] can be described thus: enhancement of NF-kB transcriptional signalling – cell-based, HEK293T, luciferase luminescence, TNF-alpha, counter-screen for STAT1 activator project (AID 1306;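 active means activation above the mean of solvent-only control wells plus 3 SD, set per campaign, cut at about 130% in these data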;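 further: TNF-alpha given at a submaximal dose yielding about 80% of full reporter signal; values are well signal over median control so 100% means no change and 0% no light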). The note with it: HEK293T NF-kB luciferase reporter, TNF-alpha stimulated, at 5.7 µM, hits give high values, 100% = TNF-alpha with vehicle only.
Test [20] addresses Signal transducer and activator of transcription 3 (Homo sapiens) (UniProt P40763). Put plainly: enhancers of IL-6 STAT3 transcription – U3A cells, luciferase, luminescence, counter-screen for STAT1 activator project, confirmation (AID 1316;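 active means activation above the solvent-only control well mean plus 3 SD, set per plate batch, cut at about 110% in these data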;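 further: 0% = no luminescence and 100% = median IL-6 plus DMSO wells; higher means more STAT3 reporter activation so hits are non-selective activators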). As to conditions: U3A cells STAT3-luciferase reporter, IL-6, luminescence; at 5.7 µM; hits give high values; 100 = IL-6 alone, no compound effect; cells lack STAT1.

Test [21] deals with Fam108b (Abhd17b) serine hydrolase [Mus musculus]. As to the kind of experiment: inhibition of Fam108b (Abhd17b) hydrolase – biochemical, fluorescence polarization, triplicate, counter-screen for RBBP9 inhibitor project, confirmation (AID 1978;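 active means inhibition above a limit from the primary screen, the mean over all compounds plus 3 SD, cut at about 19% in these data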;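 further: 0% = median of active Fam108b wells and 100% = catalytically dead S170A mutant; inhibitors free the probe so polarization falls as inhibition rises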). The note with it: recombinant Fam108b, FP-Rh probe fluorescence polarization; at 9.51 µM; hits give high values. On the technique in general: Fluorescence polarisation rises when a labelled molecule tumbles more slowly, as on binding a larger partner.

For test [22], the target named is Toll-like receptor 9 (Homo sapiens) (UniProt Q9NR96). As to the kind of experiment: disruptors of TLR9 binding to MyD88 – cell-based, CHO, BLA complementation, fluorescence, triplicate, confirmation (AID 540250;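 active means mean inhibition across three repeats above about 21% taken from the earlier screen, limit read from the data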;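 further: blue over green emission ratio reports constitutive TLR9 MyD88 association via BLA complementation; 0% = DMSO vehicle wells and 100% = clavulanate BLA inhibitor wells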). As to conditions: CCF4 FRET ratio, at 4.98 µM, hits give high values.
The nature of test [23]: BLA reporter readout interference – cell-based, fluorescence, artefact control for TLR9-MyD88 binding inhibitor project (AID 540251;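 active means mean inhibition above a 50% cutoff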;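 further: counterscreen of TLR9-MyD88 hits on CMV-driven BLA in CHO-K1 cells; 0% = DMSO alone and 100% = clavulanate blocking BLA; higher means less blue over green ratio so more BLA blockade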). As to conditions: CHO-BLA cells, CCF4 FRET ratio, at 4.98 µM, hits give high values.
Test [24] in a line: CHO cell viability loss – luminescence, single concentration, cytotoxicity control for TLR9-MyD88 binding inhibitor project (AID 588336; in the data active means inhibition above about 11%). As to conditions: TLR9-MyD88 CHO cells cytotoxicity, at 4.98 µM, hits give high values.
The target in test [25] is (Lyso)-N-acylphosphatidylethanolamine lipase (Mus musculus) (UniProt Q8VD66). Put plainly: mouse ABHD4 hydrolase blockers, triplicate – biochemical, fluorescence polarization, confirmation (AID 720658;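 active means mean inhibition across replicates above the hit cutoff set in the primary screen, cut at about 30% in these data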;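 further: 0% = wild-type ABHD4 with DMSO and 100% = catalytically dead S159A mutant with DMSO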). The note with it: purified mABHD4, FP-Rh probe fluorescence polarization; at 8.92 µM; hits give high values.
The target in test [26] is Serine protease HTRA1 (Homo sapiens) (UniProt Q92743). As to the kind of experiment: confirming inhibition of human HTRA1 – biochemical, fluorescence polarization, confirmation (AID 540248;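 active means mean inhibition over three repeats above a set limit taken from the earlier primary screen, cut at about 37% in these data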;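 further: 0% = HTRA1 with DMSO and 100% = wells lacking HTRA1; inhibitors block probe binding so polarization drops and inhibition rises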). As to conditions: recombinant HTRA1, FP-rhodamine activity-based probe, at 5.96 µM, hits give high values.

Our source for the inhibition, activation and activation (% of control) values is PubChem BioAssay.

Each structure is given as a SMILES string. This is one part of the list. Values without a mark were called inactive. Calls of active or inactive are those of the source.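 How the source made its calls, unless noted: active means inhibition above the mean over all tested compounds plus 3 SD, which no compound reached; inactive means the rest.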

Receptor-interacting serine/threonine-protein kinase 2 (Homo sapiens), sequence (O43353 whole entry, looked up): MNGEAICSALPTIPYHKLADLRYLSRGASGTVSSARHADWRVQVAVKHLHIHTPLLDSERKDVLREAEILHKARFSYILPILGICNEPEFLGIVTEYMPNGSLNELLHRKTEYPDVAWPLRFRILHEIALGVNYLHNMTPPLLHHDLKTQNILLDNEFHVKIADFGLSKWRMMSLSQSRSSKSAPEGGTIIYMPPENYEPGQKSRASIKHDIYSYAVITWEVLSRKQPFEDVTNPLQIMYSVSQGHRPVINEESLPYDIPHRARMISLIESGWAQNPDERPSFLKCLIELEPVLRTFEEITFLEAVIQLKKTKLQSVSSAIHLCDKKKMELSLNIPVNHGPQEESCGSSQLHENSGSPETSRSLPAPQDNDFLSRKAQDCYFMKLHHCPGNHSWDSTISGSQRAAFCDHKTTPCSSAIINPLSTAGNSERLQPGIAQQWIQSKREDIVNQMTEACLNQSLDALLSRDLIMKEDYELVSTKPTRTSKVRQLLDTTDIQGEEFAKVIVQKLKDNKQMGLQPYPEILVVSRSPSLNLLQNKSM
(Lyso)-N-acylphosphatidylethanolamine lipase (Mus musculus), sequence (Q8VD66 whole entry, looked up): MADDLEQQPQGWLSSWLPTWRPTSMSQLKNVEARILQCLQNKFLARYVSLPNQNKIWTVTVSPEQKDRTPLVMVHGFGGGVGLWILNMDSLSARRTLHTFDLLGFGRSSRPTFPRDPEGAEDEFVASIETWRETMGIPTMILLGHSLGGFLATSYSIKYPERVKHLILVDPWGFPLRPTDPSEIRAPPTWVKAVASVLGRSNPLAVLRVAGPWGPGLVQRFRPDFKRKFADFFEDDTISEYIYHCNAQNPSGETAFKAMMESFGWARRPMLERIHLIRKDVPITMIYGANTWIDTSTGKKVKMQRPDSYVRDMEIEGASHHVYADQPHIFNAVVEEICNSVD
Toll-like receptor 9 (Homo sapiens), sequence (Q9NR96 whole entry, looked up): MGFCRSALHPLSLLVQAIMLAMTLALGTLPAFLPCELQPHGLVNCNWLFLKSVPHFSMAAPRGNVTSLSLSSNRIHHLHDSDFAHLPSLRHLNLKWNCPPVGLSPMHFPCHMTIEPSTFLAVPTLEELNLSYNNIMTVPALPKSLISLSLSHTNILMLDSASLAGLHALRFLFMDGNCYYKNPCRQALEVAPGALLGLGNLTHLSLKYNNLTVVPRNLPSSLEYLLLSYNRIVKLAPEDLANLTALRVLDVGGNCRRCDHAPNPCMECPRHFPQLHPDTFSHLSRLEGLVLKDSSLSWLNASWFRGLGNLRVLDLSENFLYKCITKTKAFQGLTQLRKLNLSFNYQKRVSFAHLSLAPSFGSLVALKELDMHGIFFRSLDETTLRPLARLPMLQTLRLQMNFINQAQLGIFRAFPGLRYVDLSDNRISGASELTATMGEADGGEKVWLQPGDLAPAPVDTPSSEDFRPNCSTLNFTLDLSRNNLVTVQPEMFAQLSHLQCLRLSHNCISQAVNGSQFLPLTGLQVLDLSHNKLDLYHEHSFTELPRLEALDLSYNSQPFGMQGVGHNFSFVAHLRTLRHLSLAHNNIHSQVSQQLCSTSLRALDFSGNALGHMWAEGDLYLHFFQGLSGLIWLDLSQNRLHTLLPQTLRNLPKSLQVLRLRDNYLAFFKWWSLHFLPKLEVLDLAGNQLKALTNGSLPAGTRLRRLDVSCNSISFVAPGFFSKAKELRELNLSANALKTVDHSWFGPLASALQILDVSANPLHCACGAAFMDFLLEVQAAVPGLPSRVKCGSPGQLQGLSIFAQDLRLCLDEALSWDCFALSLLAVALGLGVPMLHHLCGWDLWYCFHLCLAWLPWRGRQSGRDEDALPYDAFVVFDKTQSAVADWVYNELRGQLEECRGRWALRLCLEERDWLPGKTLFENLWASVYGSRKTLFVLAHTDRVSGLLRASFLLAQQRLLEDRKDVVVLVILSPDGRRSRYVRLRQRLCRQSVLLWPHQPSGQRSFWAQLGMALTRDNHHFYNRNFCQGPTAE
Insulin-degrading enzyme (Homo sapiens), sequence (P14735 whole entry, looked up): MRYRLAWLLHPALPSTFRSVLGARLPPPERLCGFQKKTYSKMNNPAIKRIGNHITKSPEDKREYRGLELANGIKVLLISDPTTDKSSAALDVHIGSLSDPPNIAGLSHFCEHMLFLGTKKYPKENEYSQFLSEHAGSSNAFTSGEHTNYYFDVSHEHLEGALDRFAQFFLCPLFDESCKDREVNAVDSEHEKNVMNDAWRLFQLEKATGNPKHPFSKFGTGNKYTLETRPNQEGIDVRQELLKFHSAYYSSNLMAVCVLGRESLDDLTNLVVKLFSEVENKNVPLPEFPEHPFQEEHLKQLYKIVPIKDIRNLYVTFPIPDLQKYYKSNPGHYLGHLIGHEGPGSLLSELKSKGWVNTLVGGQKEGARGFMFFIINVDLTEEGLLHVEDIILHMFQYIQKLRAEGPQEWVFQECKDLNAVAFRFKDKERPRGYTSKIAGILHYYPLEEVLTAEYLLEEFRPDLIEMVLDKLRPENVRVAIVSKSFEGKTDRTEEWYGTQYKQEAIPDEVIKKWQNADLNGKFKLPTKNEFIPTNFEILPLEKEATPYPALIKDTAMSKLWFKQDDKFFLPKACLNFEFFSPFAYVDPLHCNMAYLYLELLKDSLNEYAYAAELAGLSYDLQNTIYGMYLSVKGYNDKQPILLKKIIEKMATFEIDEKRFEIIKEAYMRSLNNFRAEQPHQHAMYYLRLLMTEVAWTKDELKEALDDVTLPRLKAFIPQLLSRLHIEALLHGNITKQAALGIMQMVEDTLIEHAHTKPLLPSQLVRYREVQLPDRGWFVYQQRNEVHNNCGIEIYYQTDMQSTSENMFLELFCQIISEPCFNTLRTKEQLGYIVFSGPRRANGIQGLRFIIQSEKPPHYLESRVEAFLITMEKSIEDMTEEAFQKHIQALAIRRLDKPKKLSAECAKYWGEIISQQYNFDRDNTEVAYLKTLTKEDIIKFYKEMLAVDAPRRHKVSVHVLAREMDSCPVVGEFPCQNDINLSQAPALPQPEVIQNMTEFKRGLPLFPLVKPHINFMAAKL

The inhibition is the change of the read-out against control, counted positive when it falls. In the case of `O=C(/C=C/c1ccc(N2CCOCC2)cc1)c1ccccc1`, the inhibition is 21.1% in [1]; 45.8% (active) in test [2]; 14.1% in test [3]; 15.4% in test [4]; 29% (active) in test [5]; 31.2% (active) in test [6].

For the compound `Cc1ccc(Cc2cnc(N)s2)o1`, the inhibition in test [7] was 0.16%; in test [8], 2.57%; in test [10] it was -22.6%; in test [11], 10.6%. The activation in test [9] was 6.28%.

With `O=C(NNC(=O)c1ccccc1O)c1ccccc1O`, the inhibition in test [12] was 25.8% (active); in [13], 26.4% (active); in [14] it was 38.9% (active); in test [7], 2.97%; in test [8], 37.8% (active); in test [10] it was -4.93%. In test [11], the inhibition was 62.9% (active). The activation in test [9] is 0.99%.

Take `C=CC1=C(C(=O)O)N2C(=O)[C@@H](NC(=O)/C(=N\OCC(=O)O)c3csc(N)n3)[C@H]2SC1`: the inhibition in test [15] is 103% (active); in [16] it was 103% (active); in [17], 104% (active); in test [12], 102% (active); in test [13], 104% (active); in test [14], 104% (active). The figures for the inhibition in test [10] and in test [11] were -430% and 62.9% (active), respectively. In addition, the activation in [9] is 85.5% (active).

Consider `Cn1ccc(=Nc2ccc(NC(=O)c3ccc(N=c4ccn(C)c5ccc([N+](=O)[O-])cc45)cc3)cc2)cc1`, for which the inhibition in test [15] was 99.9% (active); in [16], 101% (active); in test [17] it was 101% (active); in test [12] it was 101% (active); in test [13], -7.32%; in test [14], 102% (active). Moreover, the inhibition was 2.56% in test [10] and 21% (active) in [11]. Also, the activation in [9] is -0.71%.

On to `Cc1ccc(NC(=O)Nc2ccccc2)c(Br)c1`, for which the activation (% of control) in [18] was 171% (active); in test [19], 124%; in test [20], 89.8%.

As for `Cc1cccc(COc2ccccc2/C=N/Nc2ccc([N+](=O)[O-])cc2)c1`, the inhibition in test [1] is 16.9%; in [2] it was 36.9% (active); in test [21] it was 9.96%; in test [22] it was 20.3%; in test [23], 23.3%; in [24] it was -1.39%. In addition, the inhibition is 44.2% (active) in test [5] and 50.4% (active) in test [6].

With `Cc1ccc(S(=O)(=O)/N=C2\C=C(NS(=O)(=O)c3ccc(C)cc3)C(=O)c3ccccc32)cc1`, the figures for the inhibition in test [25], in [10] and in [11] were 60.6% (active), 5.59% and 12%, respectively. Moreover, the activation in test [9] was -1.1%.

With `Cc1cc(C(=O)N/N=C/c2ccc(O)c([N+](=O)[O-])c2)c(C)n1-c1ccc(F)cc1`, the inhibition in test [26] is 120% (active); in test [25], 74% (active); in test [10], -71.4%; in test [11] it was 17.8% (active). Moreover, in test [9], the activation was 14.2% (active).

On to `CCOC(=O)/C(C#N)=C/c1ccc(N2CCCCC2)cc1`, for which the activation (% of control) is 155% (active) in [18], 140% (active) in test [19] and 108% in test [20].

With `COc1ccc(-n2ncc3c(N4CCCc5ccccc54)ncnc32)cc1`, the activation (% of control) was 209% (active) in [18], 139% (active) in test [19] and 112% (active) in [20].
